HCV inh = inhibitors of hepatitis C virus infection; Huh7.5.1 HCVcc-Cre infection, luciferase reporter, 44 h; Potency, µM (top dose mostly 41.8 µM), most hits filed as inhibitors; actives 3.4% (n = 340,000); active = well fitted inhibition curve with a large enough effect; inconclusive = small, poorly fitted or top-dose-only effect, or another doubt; inactive = no such curve, though single readings can be large or run the other way
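Infectious HCVcc-Cre (~0.5 moi) was added to cells just after compound, with cells seeded 4 h earlier at 1,000 per well. Luciferase activity after 44 h culture reported infection; substrate was incubated 15 min at room temperature before reading.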
FMDV antiviral = blocks foot and mouth disease virus | FMDV antiviral cell-based qHTS | Potency, µM (series often up to 57.9 µM), most hits filed as inhibitors | actives 1.2% (n = 410,000); calls by dose curve; tested in HEK293T cells; note: read-out not given here; nearly all actives have a fitted effect of over 45% in size
Marburg entry inh = Marburg virus entry inhibition; Marburg virus pseudotyped entry inhibition, cell reporter; Potency, µM (series often up to 37.8 µM), usual class: inhibitors; actives 1.8% (n = 300,000); calls by dose curve; tested in HEK293 cells
HCMV antiviral = human cytomegalovirus inhibition; HFF cells, HCMV-luciferase reporter, 72 h; active compounds read low; activity change, negative = inhibition, % at 57.5 µM; actives 4.5% (n = 410,000); in the data active = activity change below about -60%; inconclusive = no clear call, values can overlap the other calls; inactive = above about -39%
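Cell-based, HFFs, 1000 cells/well, 16 h 37C; cpds in DMSO + HCMV-luc, MOI 1 PFU/cell; 72 h 37C; OneGlo luminescence after 5 min RT; norm. to buffer vs Salinomycin 10uM.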
Lassa entry inh = inhibitors of Lassa virus binding or cell entry; Potency, µM (titrated, usually from 37.9 µM), most hits filed as inhibitors; actives 1.2% (n = 300,000); Lassa virus pseudotype entry inhibition, cell reporter; AID 540256; calls by dose curve; tested in HEK293 cells; note: nearly all actives have a fitted effect of over 50% in size
Hits are given with their value; 0 = inactive; ? = inconclusive; - = not tested or not shown. Most compounds without a hit are left out; they make up all but 7.9% or so of the library.

SMILES | HCV inh | FMDV antiviral | Marburg entry inh | HCMV antiviral | Lassa entry inh
Cn1nccc1C(=O)N/N=C/c1c(O)ccc2ccccc12 | 0.89µM | 0 | - | -99 | -
COc1ccc2c(c1)c(C(=O)CN1CCN(C)CC1)c(C)n2Cc1ccccc1 | 0 | 0 | 20µM | 0 | 0
Cc1cc(OCc2cc(C(=O)N(C)CCOc3ccccc3)no2)cc(C)c1Cl | ? | 0 | - | 0 | -
CC1=C(C(=O)Nc2cccc(C(=O)NC3CCCC(C)C3C)c2)SCCO1 (centres undefined) | 13µM | 0 | - | 0 | -
COCCCNC(=S)N1CCN(c2nc(-c3ccc(F)cc3)cs2)CC1 | 10µM | ? | - | -84.9 | -
CC(C)C(NC(=O)c1c(F)cccc1F)C(=O)N1CCN(S(=O)(=O)c2ccc(F)cc2)CC1 (centres undefined) | 0 | 0 | - | 0 | -
Cc1cccc(C(=O)Nc2cccc(C(=O)OCc3cc(=O)n4ccsc4n3)c2)c1 | - | 0 | - | 0 | 0
COc1cccc(CNc2cc(CSc3ccc(Cl)cc3)nc(C)n2)c1 | ? | 12.6µM | 0 | - | ?
Cc1ncc2c(c1CNC(=O)c1ccc3c(c1)OCO3)CCN(C(=O)c1cnsn1)C2 | - | 0 | - | - | -
Cc1ccc(CNC(=O)CN(C(=O)C2(C)CC(=O)N=C3C=CC=CN32)c2ccc(F)cc2)cc1 (centres undefined) | 0 | 0 | 0 | 0 | 0
COc1cccc(NC(=O)Nc2cnccn2)c1 | 0 | 0 | 0 | -69.3 | 0
OC(CNc1ccnc2cc(Cl)ccc12)CNC1CCCCC1 (centres undefined) | ? | 0 | ? | -77.7 | ?
Cc1cc(Cl)c(OCCCNCc2ccccc2)c(Br)c1 | 25µM | 0 | ? | 0 | 0
CCCCC(O)(CCCC)C(=O)NN(C(=O)OCC)c1ccccc1 | 0 | 0 | 0 | 0 | 0
Cc1noc(C)c1CC(=O)Nc1ccc2c(c1)OCO2 | 0 | 0 | - | 0 | -
COc1ccccc1NS(=O)(=O)c1ccc(NC(=O)c2[nH]nc(OC)c2[N+](=O)[O-])cc1 | 0 | 0 | 0 | 0 | 0
O=C(Cc1cccc2ccccc12)NC(NC(=S)Nc1ccccc1Cl)C(Cl)(Cl)Cl (centres undefined) | ? | 0 | 5.62µM | 0 | ?
O=c1c(-c2ccccc2)nc2ccccc2n1C(CCc1ccccc1)c1nc2ccccc2[nH]1 (centres undefined) | - | 0 | - | -66.6 | -
CCc1n[n+](CC(=O)c2ccccc2)c(N)s1 | 0 | 0 | ? | 0 | 7.94µM
COc1ccc(S(=O)(=O)NC2CCCC2)cc1Br | 0 | 0 | 0 | 0 | 0
CCCCCCCC(=O)C(C)C(=O)N(C)[C@H](Cc1ccc(OC)cc1)C(=O)N(C)[C@H](C(N)=O)C(C)C (some centres undefined) | 0.56µM | 0 | - | 0 | -
COc1ccc(-c2oc3ncnc(N)c3c2-c2ccc(NC(=O)Nc3cc(C(F)(F)F)ccc3F)cc2)cc1 | - | - | - | - | 11µM
COC(=O)C1CCC(=O)N1C(c1ccc(OC)cc1)c1cc(OC)c(OC)c(OC)c1 (centres undefined) | ? | 0 | ? | -80.7 | ?
COc1ccccc1N(C)S(=O)(=O)c1ccc(C(=O)N(C)Cc2ccc(OC(F)F)cc2)cc1 | 4µM | 35µM | 11µM | 0 | ?
Cc1cccc(NC(=O)c2sc3nc(-c4ccccc4)cn3c2C)n1 | 12.6µM | - | ? | ? | ?
SMILES | HCV inh | FMDV antiviral | Marburg entry inh | HCMV antiviral | Lassa entry inh
Nn1cc(-c2ccccc2)nc1SCC(=O)Nc1ccc2c(c1)OCO2 | 0 | 0 | 0 | -99.5 | 0
COC(=O)c1cccc(NC(=O)c2ccc(S(=O)(=O)N(C)c3ccccc3OC)cc2)c1 | - | 35µM | - | 0 | -
CCOP(=O)(OCC)OCC | 0 | 0 | - | 0 | -
O=C(O)Cn1c(CCS(=O)(=O)c2ccc(Br)cc2)nc2ccccc21 | 0 | 0 | 0 | 0 | 0
NC(=O)c1ccsc1NC(=O)CSc1nnc(Nc2ccccc2)s1 | ? | ? | ? | -63 | ?
O=c1oc2cc(Oc3ccc(C(F)(F)F)cc3[N+](=O)[O-])ccc2c2c1CCCC2 | ? | ? | 0 | 0 | ?
CN(C(=O)c1ccc(NC(=O)C2CCN(C(=O)OC(C)(C)C)CC2)cc1)C1CCC1 | 0 | 0 | - | 0 | -
CCC(C(=O)N1CCN(S(=O)(=O)c2ccc(F)cc2)CC1)c1ccccc1 (centres undefined) | 0 | 0 | - | 0 | -
O=C(CSC1=Nc2ccccc2C2CC=NN12)Nc1ccc2c(c1)OCO2 (centres undefined) | ? | 20µM | ? | 0 | 0
O=C(COC(=O)CC1SC(N2CCCC2)=NC1=O)Nc1c(F)c(F)c(F)c(F)c1F (centres undefined) | 0 | 0 | - | 0 | -
Cc1c(C(=O)Nc2ccccc2)sc2nc(-c3ccccc3)cn12 | 8.91µM | 0 | 0 | 0 | 0
Cc1ccc(-c2nnc(Nc3ccc(C(N)=O)cc3)c3ccccc23)cc1S(N)(=O)=O | - | 0 | - | 0 | 0
Cc1ncsc1C(=O)N1N=C2/C(=C/c3ccccc3)CCCC2C1c1ccccc1 (centres undefined) | ? | ? | 11.2µM | 0 | ?
CCCc1nnc(NC(=O)c2ccc(S(=O)(=O)N(C)c3ccccc3OC)cc2)s1 | 0 | ? | 0 | 0 | 0
COc1ccc(C(CCNCc2ccc(N(C)C)cc2)c2ccccc2OC)cc1 (centres undefined) | ? | ? | ? | 0 | 15.8µM
O=C(NN=Cc1c(O)ccc2ccccc12)c1ccncc1 | ? | 0 | 3.2µM | -100 | 3.2µM
CCC(c1nnnn1-c1c(C)cccc1C)N1CCN(C/C=C/c2ccccc2)CC1 (centres undefined) | - | 0 | - | -67.7 | -
Clc1ccc(-n2nnnc2-c2cnc(-c3ccncc3)nc2-c2cccs2)cc1 | 22µM | 0 | ? | -62 | ?
CCOC(=O)N1CCN(C(=O)CSCC(=O)Nc2nc(-c3cccs3)cs2)CC1 | 12.6µM | 14.1µM | 0 | 0 | 0
Cc1ccc(NC2CCCN(C(=O)c3ccc(-n4ccnc4)cc3)C2)cc1C (centres undefined) | 0 | 0 | 0 | 0 | 0
Cc1c(C(=O)Nc2ccc3c(c2)OCO3)sc2nc(-c3ccccc3)cn12 | 3.98µM | 0 | 0 | 0 | ?
CC(C)C1Cc2c(sc3[nH]c(=S)n(Cc4ccccc4)c(=O)c23)CO1 (centres undefined) | 0 | ? | ? | ? | 0.794µM
Cc1cc(C)cc(C(O)c2ncc(-c3ccccc3F)[nH]2)c1 (centres undefined) | - | 0 | - | 0 | -
Cc1nc2ccc(NC(=O)c3ccccc3)cc2s1 | 0 | 0 | 0 | 0 | 0
COC(=O)c1sc2nc(C)nc(SCC(=O)Nc3sccc3C(N)=O)c2c1C | 11µM | ? | - | ? | -
SMILES | HCV inh | FMDV antiviral | Marburg entry inh | HCMV antiviral | Lassa entry inh
COc1cccc(CCNc2ncnc3sc(C(=O)N4CCOCC4)c(C)c23)c1 | - | 0 | - | - | -
COc1ccc(OC)c(NC(=O)c2cc(OC(C)=O)cc(C(=O)Nc3cc(OC)ccc3OC)c2)c1 | ? | 28.2µM | - | ? | -
O=C1c2cccc(OCC(=O)N3CCCc4ccccc43)c2CCN1Cc1ccccc1 | ? | 0 | ? | 0 | 0
Cc1ccccc1C(=O)O/N=C(\N)c1ccccc1 | ? | 11.2µM | ? | 0 | ?
CC1=CC(C)(C)N(C(=O)CCl)c2cc(C)ccc21 | ? | 0 | ? | 0 | 0
O=C(Nc1ccccc1N1CCOCC1)c1cc(=O)[nH]c2ccccc12 | 0 | 0 | - | 0 | -
COC(=O)C1=C(c2ccc(OC(F)(F)F)cc2)C[C@@H]2CC[C@H]1N2C(=O)NCc1cccc2ccccc12 | 10µM | 13µM | - | 0 | -
COC(=O)c1cc2occc2n1CC(=O)Nc1cccc(SC)c1 | - | 0 | 0 | 0 | -
O=C1c2ccccc2-c2nnc(-c3ccc(F)cc3)cc21 | 0 | 0 | ? | 0 | 0
CN1CCC(Oc2ccccc2Sc2ccc(C(F)(F)F)cc2)CC1 | 11µM | 0 | ? | ? | 12µM

Assay outcomes (PubChem)
